PubChem BioAssay AID1986 (Sanford-Burnham Center for Chemical Genomics, 2009)
Out of some 290,000 compounds screened, about 890 (0.31%) were called active. Cut-off read from the data, not from the text of the source: active = inhibition mostly above about 52% (no sharp cut-off); inactive = mostly below about 76%. Only a selection was taken, and actives are over-represented in it overall.

Assay: inhibitors of HIV fusion peptide binding, primary screen, biochemical, uHTS, fluorescence dequenching (AID 1986)
Settings: cell-free peptide binding, 30 min, stronger effect = higher value
[1] = measured here: repeat confirmation average inhibition, at 18.6 µM

| Compound | inhibition (at 20 µM) | inhibition [1] |
| --- | --- | --- |
| CCC1=NN2C(=N)/C(=C\c3ccc(SCc4ccco4)o3)C(=O)N=C2S1 | -2.8% (inactive) |  |
| Cc1ccc(CNc2ccc3c(c2)OCO3)cc1 | 112% (active) |  |
| O=c1c2ccccc2nc(/C=C/c2c[nH]c3ccccc23)n1CCO | 5.3% (inactive) |  |
| NS(=O)(=O)c1ccc(-c2ccc(C=C3C(=O)c4ccccc4C3=O)o2)cc1 | 1.7% (inactive) |  |
| CCC(C(=O)OCCOCCN(CC)CC)c1ccccc1 (stereo unspecified) | -1.7% (inactive) |  |
| COc1ccc(NC(=O)c2cc(Br)ccc2Cl)c([N+](=O)[O-])c1 | -0.4% (inactive) |  |
| COc1cc(/C=c2\sc3nc(=O)c(-c4ccccc4)nn3c2=O)ccc1OCCC(C)C | 62.3% (inactive) | 39.1% |
| COc1ccc(CC(=O)Nc2c(C(=O)N3CCN(c4ncccn4)CC3)oc3ccccc23)cc1 | -0.6% (inactive) |  |
| COC(=O)CN1C(=S)N(c2ccc(OC)cc2)C(=O)/C1=C/c1ccc(N2CCOCC2)cc1 | 73.4% (active) |  |
| CC(C)(C)OC(=O)N1CCC(c2c(C(=O)NC3CC3)cnn2-c2ccc(Cl)cc2)CC1 | 3.6% (inactive) |  |
| COc1cc(OC)c(OC)cc1CNCCNC(=O)c1ccco1 | 1.1% (inactive) |  |
| Cc1ccc(CNCc2ccc3c(c2)OCO3)c(C)c1 | -1.9% (inactive) |  |
| CC1=NOC(=O)/C1=C/c1ccc(N(C)C)cc1 | -2.2% (inactive) |  |
| CCOc1ccc(C(=O)Nc2ccc3c(c2)C(=O)NC3=O)cc1 | 2.2% (inactive) |  |
| Fc1ccc(N2CCN(C(c3cccs3)c3nnnn3CCc3ccccc3)CC2)cc1 (stereo unspecified) | -1.4% (inactive) |  |
| c1ccc2sc(NC3=NCN(CC4CCCO4)CN3)nc2c1 (stereo unspecified) | 1.1% (inactive) |  |
| Cc1ccc(-n2cccc2/C=C2/C(=N)N3C(=NC2=O)SN=C3S(C)(=O)=O)cc1 | 77.1% (active) |  |
| COC(=O)C1=NN(c2ccc(OC)cc2)C2C(=O)N(c3ccccc3OC)C(=O)C12 (stereo unspecified) | -0.7% (inactive) |  |
| CC(=O)c1ccc2c(c1)C1C=CCC1C(C(=O)O)N2 (stereo unspecified) | 58.7% (inactive) | 17.4% |
| O=C1C=C(N2CCCCCC2)C2(CCCCC2)O1 | 0.8% (inactive) |  |
| c1ccc2c(c1)CC1(CCCCC1)n1nnnc1-2 | -1.4% (inactive) |  |
| CN(C)c1cccc2c(C=C(C#N)C#N)ccc(N(C)C)c12 | 89.8% (active) |  |

| Compound | inhibition (at 20 µM) | inhibition [1] |
| --- | --- | --- |
| COc1ccc(C2(C(=O)NCCCN(C)C)CCOCC2)cc1 | 2.4% (inactive) |  |
| N#C/C(=C/c1ccc(-c2cc(C(=O)O)cc(C(=O)O)c2)o1)c1nc2ccccc2s1 | 92.9% (active) |  |
| CC(C)CN1CCC(=O)N(CCN=[N+]=[N-])CC1 | -1.2% (inactive) |  |
| CCOc1ccccc1N(CC(=O)NCCc1ccccc1)C(=O)CCC(=O)Nc1ccccn1 | 0% (inactive) |  |
| CCOc1ccc(NC(=O)CN2CCN(C3c4ccccc4-c4ccccc43)CC2)cc1 | 0.9% (inactive) |  |
| CCCNC(=O)Cn1c(=O)/c(=C\c2ccc(-c3ccc([N+](=O)[O-])cc3)o2)s/c1=C\C(=O)C(C)(C)C | 145% (inactive) |  |
| O=C(O)c1cc(-c2ccco2)nc2cc3ccccc3cc12 | 35.7% (inactive) |  |
| O=C(Nc1ccc([N+](=O)[O-])cn1)C1CC2CCC1C2 (stereo unspecified) | 1.2% (inactive) |  |
| O=C(O)CCCN1C(=O)/C(=C/c2ccncc2)SC1=S | -0.7% (inactive) |  |
| Cc1ccc(-c2cc(-c3ccco3)c3c(N)c(C(=O)NN)oc3n2)cc1 | 60.5% (inactive) | 7.9% |
| CCOC(=O)Cn1c2ccc(OC)cc2c2nc3ccccc3nc21 | 3% (inactive) |  |
| CCOc1ccc2c(c1)c1nnc(SCC(=O)NC3CC3)nc1n2C | -0.7% (inactive) |  |
| COc1cc(/C=C(\C#N)c2nc3ccccc3[nH]2)cc(Br)c1OCc1ccccc1 | 6.5% (inactive) |  |
| COc1ccc(OC)c(-n2c(=S)[nH]c3cc(C(=O)N4CCC(C(N)=O)CC4)ccc3c2=O)c1 | -0.3% (inactive) |  |
| Cc1ccccc1C1=N/C(=C/c2cccs2)C(=O)O1 | 4.6% (inactive) |  |
| COc1cc(/C=N\Nc2ccc([N+](=O)[O-])cc2)ccc1OCC(=O)Nc1ccc(C)c(C)c1 | 27.8% (inactive) |  |
| O=C(NC1CCc2ccccc21)c1cc(COc2c(F)cccc2F)on1 (stereo unspecified) | 0.3% (inactive) |  |
| COc1cc(/C=N/N=C2/NC(=O)C(CC(=O)O)S2)ccc1OCc1ccc(Cl)cc1 (stereo unspecified) | 51.8% (active) |  |
| N#Cc1cccn1-c1nccs1 | -0.8% (inactive) |  |
| O=C(O)CN1C(=O)/C(=C\c2ccccc2OCc2ccc(F)cc2)SC1=S | 60.3% (inactive) | 36.9% |
| COc1ccc(/C=C(\C#N)c2nc3ccc(C)cc3[nH]2)cc1Oc1ccc(C(F)(F)F)cc1[N+](=O)[O-] | 10% (inactive) |  |
| COc1ccc(-n2c(O)c(/C=N/NS(=O)(=O)c3ccc(C)cc3)c3ccccc3c2=O)cc1OC | 152% (inactive) |  |

| Compound | inhibition (at 20 µM) | inhibition [1] |
| --- | --- | --- |
| COc1ccccc1-c1ccc(/C=C2\C=CC(=O)O2)o1 | 70.7% (active) | 59% |
| COc1c(O)cc2c(c1O)C(=O)CC(c1ccccc1)O2 (stereo unspecified) | -1.5% (inactive) |  |
| C(=C\c1ccccc1)/CNn1cnnc1 | -2.1% (inactive) |  |
| Oc1ccc(Br)cc1/C=N/n1c(-c2ccccc2)n[nH]c1=S | 6% (inactive) |  |
| O=C(/C=C/c1ccco1)Nc1cccc(NC(=O)/C=C/c2ccco2)n1 | 93.3% (inactive) | 1.5% |
| CC1=CC(=C(C#N)C#N)c2ccccc2N1C | 146% (inactive) |  |
| COc1ccccc1/C=C/C(=O)NCC(=O)n1nc(C)cc1C | 0.9% (inactive) |  |
| O=C1CN(/N=C/c2ccc([N+](=O)[O-])o2)C(=O)N1 | 146% (inactive) |  |
| Cc1cc(/C=N/NC(N)=S)c(O)c(/C=N/NC(N)=S)c1 | 88.3% (active) |  |
| O=C(CSc1nnc(-c2ccccc2F)o1)NC1CCCCC1 | -0.3% (inactive) |  |
| O=c1c2cn[nH]c2[nH]c(=S)n1-c1ccccc1 | 1.4% (inactive) |  |
| COC(=O)C[n+]1cccc2ccccc21 | 78.3% (active) | 65.6% |
| O/C(=C\c1nc2ccccc2[nH]1)c1cccs1 | 14.3% (inactive) |  |
| CC1=NOC(=O)/C1=C/c1ccc(O)cc1 | 0.5% (inactive) |  |
| CCC1=NN2C(=N)/C(=C\c3cccn3-c3ccc(Br)cc3)C(=O)N=C2S1 | 12.9% (inactive) |  |
| Cc1c(Br)c(O)c(Br)c(O)c1/C=N/n1c(-c2ccccc2)n[nH]c1=S | 62.9% (inactive) | 47.6% |
| CN1CCN(c2ccc(NC(=O)COc3ccccc3[N+](=O)[O-])cc2)CC1 | -1.4% (inactive) |  |
| COc1cc(/C=C2\SC(=S)N(C(C(=O)O)c3ccccc3)C2=O)ccc1O (stereo unspecified) | 47.4% (inactive) |  |
| O=C(Nc1cccc2ncccc12)c1ccc(Cl)cc1 | -1% (inactive) |  |
| O=C(O)COc1ccccc1C(Nc1ccccn1)c1cc(Cl)c2cccnc2c1O (stereo unspecified) | 56.9% (active) |  |
| O=C(Cc1cccs1)N/N=C/c1ccco1 | 5% (inactive) |  |
| CCCCN1C(=O)/C(=C/C=C2\N(C)c3ccccc3C2(C)C)SC1=S | -0.3% (inactive) |  |

| Compound | inhibition (at 20 µM) | inhibition [1] |
| --- | --- | --- |
| Oc1sc(C=Nc2ccccc2)c2ccccc12 | 24.4% (inactive) |  |
| O=C(CCl)Nc1cc(S(=O)(=O)N2CCOCC2)ccc1N1CCOCC1 | 1% (inactive) |  |
| Cc1ccccc1OCc1nc(-c2ccc(-n3cccc3)cc2)no1 | 3.2% (inactive) |  |
| O=C(O)CCCN1C(=O)/C(=C\C(Cl)=C\c2ccccc2)SC1=S | 40.3% (inactive) |  |
| COCCN1C(=O)/C(=C/c2ccc(N3CCCC3)cc2C)SC1=S | 147% (inactive) |  |
| O=C(NC(NC(=O)c1ccccc1)c1cccc([N+](=O)[O-])c1)c1ccccc1 | 4.1% (inactive) |  |
| Cc1cc[n+](-c2[nH]c(=O)sc2/C=N/N=C(\[O-])c2ccccc2)cc1C | 116% (active) | 93.6% |
| O=c1cc(O)c2sc(Nc3ccc(Cl)c(F)c3)nc2[nH]1 | 46.9% (inactive) |  |
| Cc1ccc2c(c1)C1C=CCC1C(C(=O)O)N2 (stereo unspecified) | 62.4% (active) |  |
| CCN(CC)CCCC(C)Nc1c2ccc(Cl)cc2nc2ccc(OC)cc12 (stereo unspecified) | 62.2% (active) |  |
| Cc1c2ccccc2nc2c(F)c(NC(C)C)c(F)c(F)c12 | 36.2% (inactive) |  |
| COC(=O)COc1ccc(C2Nc3c(Cl)ccc(C(=O)O)c3C3C=CCC32)cc1 (stereo unspecified) | 62.9% (active) |  |
| C=CCOC(=O)c1cc(-c2ccc(/C=C3\C(=O)NC(=O)C(C#N)=C3C)o2)ccc1Cl | -2.1% (inactive) |  |
| CCOC(=O)c1sc2nc3c(SCC(=O)O)cc(C(=O)c4ccccc4O)cn3c(=O)c2c1C | 49.9% (inactive) |  |
| CC(C)(C)OC(=O)CN1C(=O)S/C(=C\c2ccc(-c3cccc(C(=O)O)c3)o2)C1=O | 51.8% (inactive) | 40.6% |
| Cc1cccn2c(=O)c(C=Nc3ccccc3)c(NCCO)nc12 | 0.3% (inactive) |  |
| O=C(COc1ccc(Br)cc1Cl)NC(=S)Nc1ccccn1 | -1.1% (inactive) |  |
| Cc1c(C(=O)N2CCC(C)CC2)cccc1[N+](=O)[O-] | -0.4% (inactive) |  |
| CCOc1ccccc1C(=O)NC1CCN(Cc2ccccc2)CC1 | -0.3% (inactive) |  |
| CCc1nc(N[C@@H](CC(C)C)C(=O)O)c2oc3ccccc3c2n1 | 4.3% (inactive) |  |
